Rows were chosen to be rich in hits. Some 7.9% of all compounds tested hit in one or more screens of this group.
Cav32 inh – blocks human Cav3.2 T-type calcium channel; O95180; Cav3.2-expressing cells, Fluo-4 calcium fluorescence FDSS; active compounds read low; B-score at 10 µM; 100,000 tested, 4% active; AID 449739;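 active = single-dose well whose peak fluorescence ratio is a statistical outlier from its plate by either plate-standardised score or position-corrected B-score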
M1 ag – agonists of M1 muscarinic receptor; B-score at 10 µM; 64,000 tested, 3% active; CHO-M1 cells, Fluo-4 calcium fluorescence, agonist mode; active compounds read high; AID 626;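 active = fluorescence rise, raw or as B-score row- and column-corrected plate score, outside the 99.7% band of its plate's samples, either direction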
PLAP activator – activators of human placental alkaline phosphatase; P05187; purified PLAP enzyme, luminescent substrate read-out; active compounds read high; activation fold at 20 µM; 96,000 tested, 1.2% active; in the data active = activation fold above about 2
Target sequence (P05187 whole entry, looked up): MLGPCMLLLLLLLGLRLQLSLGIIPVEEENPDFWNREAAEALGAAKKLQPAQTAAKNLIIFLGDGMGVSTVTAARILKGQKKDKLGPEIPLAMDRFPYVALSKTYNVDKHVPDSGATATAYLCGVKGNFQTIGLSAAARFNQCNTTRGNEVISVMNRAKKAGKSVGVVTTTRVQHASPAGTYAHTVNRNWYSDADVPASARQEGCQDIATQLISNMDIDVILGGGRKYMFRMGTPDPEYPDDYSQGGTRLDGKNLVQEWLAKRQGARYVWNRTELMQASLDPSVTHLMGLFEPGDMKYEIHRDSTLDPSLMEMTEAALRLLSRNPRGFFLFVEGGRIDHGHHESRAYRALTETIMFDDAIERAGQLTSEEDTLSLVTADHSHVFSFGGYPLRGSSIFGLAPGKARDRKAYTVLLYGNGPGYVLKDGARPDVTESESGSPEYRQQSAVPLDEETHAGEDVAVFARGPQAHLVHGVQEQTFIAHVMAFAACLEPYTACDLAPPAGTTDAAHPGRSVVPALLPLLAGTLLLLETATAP
M1 antag – blocks the rat M1 muscarinic receptor response to acetylcholine. P08482. B-score at 10 µM. AID 628. CHO-M1 cells, Fluo-4 calcium, ACh EC80 antagonist mode; active compounds read low. 64,000 tested, 3.4% active;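 active = calcium fluorescence response, raw or row-and-column corrected B-score, differing from the plate sample mean either way at a set confidence level, mostly lower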
Her2 expr inh – lowers expression of human Her2 kinase; SKBR-3 HER2 protein level, AlphaScreen, 18-24 h; active compounds read low; 65,000 tested, 0.69% active; AID 645; HER2 level % of control, % at 10 µM;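 active = HER2 level under 5% of the carrier-only control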;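 note: 100% = DMSO carrier and 0% = 500 nM PU-H71 HSP90 inhibitor; lower value means stronger loss of Her2 protein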
* = called active by the depositor; . = no result given.

SMILES | Cav32 inh | M1 ag | PLAP activator | M1 antag | Her2 expr inh
CCOc1cc(CNCCc2ccc(S(N)(=O)=O)cc2)ccc1OCC(=O)NC1CCCCC1 | 1.6 | . | 1.9 | . | .
CCCCC1=CC2=C(c3ccco3)C(=O)C(C)(OC(=O)c3ccc(OC)cc3)C(=O)C2=CN1CC(C)C (stereo not given) | 0.31 | . | . | . | .
C=CCOC(=O)C1=C[C@H](c2ccc(Br)cc2)C[C@H](OCc2ccc(CO)cc2)O1 | -0.48 | . | . | . | .
COc1ccc(N(CC(=O)Nc2cccc(SC)c2)S(C)(=O)=O)cc1 | -4.8* | -0.0053 | 1.5 | 0.022 | 100
COc1ccc(-c2nc(C(N)=O)c3[nH]c(=O)n(-c4ccccc4OC)c3n2)c(OC)c1 | . | -0.87 | 2.4* | 1.1 | 88
C=CCn1c(Cc2c[nH]c3ccccc23)n[nH]c1=S | -1.1 | 0.36 | 1.6 | 0.12 | 73
CCOC(=O)N1CCN(C(=O)C2CCCN(S(=O)(=O)c3cccnc3)C2)CC1 (stereo not given) | -0.083 | 0.91 | 0.9 | -0.64 | 99
COc1ccc(OC)c(NS(=O)(=O)c2ccc3c(c2)n(C)c(=O)n3C)c1 | -0.29 | -0.018 | 1 | 0.0079 | 78
CCC1(CC)C(=O)N(C)C(=O)NC1=Nc1ccc(OC)cc1 | 1.2 | . | 1.2 | . | .
CCC(=O)c1ccc(N2CCN(C(=O)Cc3ccccc3)CC2)c(F)c1 | 0.33 | 0 | 1.7 | -0.57 | 59
CCC1CCCCN1C(=O)CSc1nnc(CNC(=O)COc2ccc(Cl)cc2)o1 (stereo not given) | -0.93 | -1.9 | 1.7 | -0.12 | 117
Cc1ccccc1CN(c1ccc(C(=O)Nc2ccccc2C(=O)N2CCCC2)cc1)S(C)(=O)=O | . | . | 2* | . | .
Cn1cccc1Cc1nnc(SCC(=O)Nc2ccc(F)cc2F)n1-c1ccc(F)cc1 | -4.5* | -0.17 | 1.6 | 0.028 | 82
CCC(=O)c1ccc(N2CCOCC2)c(F)c1 | 0.83 | . | . | . | .
O=C(NCCSc1c[nH]c2ccccc12)c1ccc(Br)o1 | -5* | 0.074 | 1.2 | -0.039 | 59
Cc1ccc(S(=O)(=O)Nc2ccc3nc(-c4cccn4C)[nH]c3c2)cc1 | -5.7* | 0.73 | 1.3 | -0.15 | 79
CCn1c(SCC(=O)Nc2nc3c(s2)CCCC3)nnc1-c1ccccc1 | -1.5 | 0.83 | 1.8 | 0.17 | 103
Cc1nnc(NC(=O)CN2C(=O)c3ccccc3S2(=O)=O)s1 | 0.95 | -1 | 2.1* | 0.42 | 91
Clc1ccc(Cn2c(-c3cccnc3Cl)nc3ccccc32)c(Cl)c1 | -3 | . | 1.4 | . | .
CCCCCCCCC(=O)NC(NC(=S)N1CCOCC1)C(Cl)(Cl)Cl (stereo not given) | -4.2* | . | . | . | .
O=C(Oc1c(CN2CCOCC2)cc(Cl)c2cccnc12)c1ccc(F)cc1 | -4.1 | -0.075 | 2* | -0.9 | 85
CCOc1cc(S(=O)(=O)NCc2ccc3c(c2)OCO3)c(C)cc1C | -6.2* | 0.074 | 0.9 | 0.22 | 86
COc1ccc(N(CC(=O)N2CCCC(C)C2)S(=O)(=O)c2c(C)nn(C)c2C)cc1 (stereo not given) | 0.12 | -0.54 | 1.5 | -0.53 | 82
c1ccc(-c2nnc(CSc3nc4ccccc4[nH]3)o2)cc1 | 0.23 | 0.082 | 2.2* | -0.85 | 93
Cc1cc(C)cc(OCC(=O)NNC(=O)c2cc(C)[nH]n2)c1 | 0.72 | . | 2.7* | . | .
SMILES | Cav32 inh | M1 ag | PLAP activator | M1 antag | Her2 expr inh
Cc1cc(NC(=O)CS(=O)(=O)c2cn(Cc3ccccc3Cl)c3ccccc23)no1 | -2.1 | 0.081 | 1.2 | 3.7* | 94
CCOC(=O)c1ccc(NC2OC(=O)c3ccccc32)cc1 (stereo not given) | 1 | 0.8 | 0.9 | 0.9 | 96
CCC(C)(C(=O)NC1CCCC1)N(Cc1ccco1)C(=O)Cc1cccs1 (stereo not given) | -0.78 | . | 1.2 | . | .
CCCc1nc2ccccc2c(=O)n1/N=C/c1c(C)[nH]n(-c2ccc(C)cc2)c1=O | -3.8* | 0.0018 | 2.1* | -0.2 | 110
CCCCOc1ccc(CNC(=O)NS(=O)(=O)c2ccc(OCC(C)C)cc2)cc1 | -5.3* | . | 1.4 | . | .
CCO[C@H]1OC(C(=O)N2CCOCC2)=C[C@@H](C)[C@@H]1CCCO | 0.36 | . | . | . | .
Cc1cccc(Cn2c(=O)n(-c3ccc(CC(=O)NCc4ccco4)cc3)c(=O)c3sccc32)c1 | -0.089 | . | 1.1 | . | .
CCC(=O)n1nc(NCc2ccc(OC)c(OC)c2)nc1NCc1ccc(OC)c(OC)c1 | . | 0.56 | 1.5 | 0.0066 | .
CCOc1c(CNCCNC(=O)c2nonc2N)cccc1OC | 0.18 | -1.1 | 1 | -0.5 | 81
COc1ccccc1N=c1scc(-c2ccc3c(c2)NC(=O)CO3)n1CC1CCCO1 (stereo not given) | -3.9* | 2.8 | 1.7 | -0.27 | 98
